The nature of test [1]: Nuclear factor erythroid 2-related factor 2/antioxidant responsive element (Nrf2/ARE) small molecule agonists: qHTS cell viability counter screen in human keratinocytes (AID 1919968; active = well fitted curve in the direction sought with a large enough effect in the repeat runs; an effect the other way counts as inactive or inconclusive; note: nearly all actives have a fitted effect of over 55% in size). Summed up: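 Cells of the KeratinoSens line were plated at 1,500 per well and left for 5 h before compound transfer from DMSO stocks. After a 23 h incubation (37 C, 5% CO2), CellTiter-Fluor was added. Signal was taken as fluorescence intensity 1 h later.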

Test [2] is described as follows: Nuclear factor erythroid 2-related factor 2/antioxidant responsive element (Nrf2/ARE) small molecule agonists: luciferase reporter gene qHTS assay in human keratinocytes (AID 1919969). Note: nearly all actives have a fitted effect of over 35% in size. Note: potency is the fitted concentration of half-maximal effect.
Test [3] addresses Gonadotropin-releasing hormone receptor (Homo sapiens) (UniProt P30968). In words: Human gonadotropin-releasing hormone receptor (GnRHR) small molecule agonists, calcium flux assay in GnRHR-HEK293 cells (AID 1920063). Note: nearly all actives have a fitted effect of over 35% in size. Summed up: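 Compounds dissolved in DMSO are pin-transferred onto dye-loaded GnRHR-HEK293 cells, which were seeded 18 h before at 37 C/5% CO2. Calcium signal is read as fluorescence intensity at 1 s intervals for 3 min.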
For orientation: Calcium assays in cells follow changes in intracellular calcium, usually with a dye or a luminescent sensor.

Test [4] has as its target KiSS-1 receptor (Homo sapiens) (UniProt Q969F8). The test is described as follows: Human kisspeptin (KISS1R) small molecule agonists, calcium flux assay in KISS1R-HEK293 cells (AID 1920064; active = well fitted curve in the direction sought with a large enough effect in the repeat runs; an effect the other way counts as inactive or inconclusive). An outline of the steps:
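Cell line: HEK293, stable human KISS1R. Dye loading 1 h at 37 C after 18 h culture. Read: kinetic fluorescence, 480/540 nm, 3 min at 1 s intervals.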

Test [5] in a line: G protein-coupled receptor (GPCR) small molecule agonists, calcium flux assay: HEK293 wild type cell line counter screen (AID 1920065). Summed up:
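Tox21 10K compounds, 15 concentrations each in triplicate, pin-transferred in DMSO onto dye-loaded cells; kinetic read at 480/540 nm for 3 min, 1 s intervals.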

Test [6] is described as follows: p53 small molecule agonists, cell-based qHTS assay with rat liver microsomes (AID 1963578). Summed up:
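With rat liver microsomes and NADPH present (0.5 mg/mL final each), p53RE-bla cells are treated with compound for 16 h at 37 C. LiveBLAzer detection mixture is then applied for 2 h at room temperature in the dark.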

A short description of test [7]: p53 small molecule agonists, cell-based qHTS assay with human liver microsomes: qHTS cell viability counter screen (AID 1963579). Note: nearly all actives have a fitted effect of over 45% in size. An outline of the steps:
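In this multiplexed counter screen, the reporter plates were subsequently treated with CellTiter-Glo so that cell viability, reflected by luminescence, could be recorded for p53RE-bla cells dosed 16 h with compounds under microsomal activation (HLM and NADPH).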
For orientation: Quantitative high-throughput screening tests each substance at several concentrations.

Test [8] in a line: p53 small molecule agonists, cell-based qHTS assay with rat liver microsomes: qHTS cell viability counter screen (AID 1963580). Note: nearly all actives have a fitted effect of over 45% in size. Summed up:
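Rat liver microsome (0.5 mg/mL final) and NADPH (0.5 mg/mL final) co-incubation with compounds for 16 h at 37 C on HCT-116 p53RE-bla cells; cytotoxicity taken from intracellular ATP luminescence.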

Test [9] in a line: p53 small molecule agonists, cell-based qHTS assay: qHTS cell viability counter screen (AID 1963581). Note: nearly all actives have a fitted effect of over 45% in size. Summed up:
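ATP content measured by luminescence in HCT-116 p53RE-bla cells treated 16 h at 37 C, same wells as the reporter screen.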

Test [10] in a line: p53 small molecule agonists, cell-based qHTS assay (AID 1963582; active = well fitted activation curve with a large enough effect in the signal ratio in the repeat runs, not every such curve was filed as active; the % refers to the signal ratio). An outline of the steps: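 16 h compound exposure (37 C) of p53 response element–bla cells, preceded by 5 h recovery at 37 C/5% CO2; read-out via LiveBLAzer B/G FRET substrate, 2 h RT, fluorescence intensity.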
For test [11], the target named is 5-hydroxytryptamine receptor 2A (Homo sapiens) (UniProt P28223). The test is described as follows: 5-hydroxytryptamine receptor 2A (HTR2A) small molecule antagonists, cell-based qHTS assay (AID 1963586). Note: nearly all actives have a fitted effect of over 45% in size. An outline of the steps:
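CHO cells stably expressing human HTR2A were plated for 18 h at 37 C, then loaded with calcium dye for 1 h. Compounds were preincubated 5 min at room temperature before DOI (4 nM solution) was added. Kinetic fluorescence was read for 3 min.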

For test [12] the target is unchanged. In words: 5-hydroxytryptamine receptor 2A (HTR2A) small molecule agonists, cell-based qHTS assay (AID 1963587). Note: nearly all actives have a fitted effect of over 30% in size. Summed up: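 Kinetic calcium-flux fluorescence (2 min, 1 sec intervals) after compound addition in agonist mode. HTR2A-CHO cells were cultured 18 h, then dye-loaded 1 h at 37 C.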
In test [13] the target is Muscarinic acetylcholine receptor M1 (Homo sapiens) (UniProt P11229). In words: Cholinergic receptor muscarinic 1 (CHRM1) small molecule antagonists, cell-based qHTS assay (AID 1963588). Note: nearly all actives have a fitted effect of over 40% in size. An outline of the steps: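 Compounds were tested at 15 concentrations in three independent runs. Dye-loaded CHRM1-CHO cells were exposed 5 min at room temperature before stimulation by acetylcholine added at 50nM. Intracellular calcium was read kinetically on FDSS for 3 min.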

Test [14] shares this target. The test is described as follows: Cholinergic receptor muscarinic 1 (CHRM1) small molecule agonists, cell-based qHTS assay (AID 1963589). Note: nearly all actives have a fitted effect of over 35% in size. Summed up:
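Homogeneous fluorescence calcium flux, agonist mode. Human M1-expressing CHO cells; compound dosed at 15 concentrations, three independent runs; signal sampled every 1 sec.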

A short description of test [15]: cAMP Responsive Elements (CRE) small molecule agonists, cell-based qHTS assay (AID 1963590). An outline of the steps: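 HEK 293T cells stably bearing CRE-bla were plated at 2,000 cells per well and rested 18 h. Compounds, positive controls or DMSO were added for 3 h at 37 C. LiveBLAzer B/G substrate was then loaded for 2 h at room temperature.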
Test [16] can be described thus: cAMP Responsive Elements (CRE) small molecule antagonists, cell-based qHTS assay (AID 1963591; active = well fitted inhibition curve with a large enough effect in the signal ratio in the repeat runs, not every such curve was filed as active; the % refers to the signal ratio). Summed up: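 First, CRE-bla HEK293T cells settled 18 h at 37 C. Next, compound and 0.25 uM final NKH477 were applied for 3 h. Last, LiveBLAzer B/G substrate was loaded for 2 h at room temperature.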
The target in test [17] is Beta-2 adrenergic receptor (Homo sapiens) (UniProt P07550). In words: Adrenergic beta2 receptor (ADRB2) small molecule antagonists, cell-based qHTS assay (AID 1963592). Note: series mostly up to about 92 µM; nearly all actives have a fitted effect of over 50% in size. An outline of the steps: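 Assay format: CHO-ADRB2 cells, 18-20hr seeding at 37C/5% CO2, then compound plus 1nM isoproterenol agonist mix for 0.5hr RT. Homogeneous time-resolved fluorescence cAMP detection after 1hr, expressed as 665/615 nm ratio.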

Test [18] has as its target D(2) dopamine receptor (Homo sapiens) (UniProt P14416). In words: Dopamine D2 receptor (DRD2) small molecule agonists, cell-based qHTS assay (AID 1963594). Note: nearly all actives have a fitted effect of over 35% in size. An outline of the steps:
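cAMP accumulation in DRD2-HEK293 cells measured by HTRF after 1 h detection; compounds added 10 min before NKH477 (200nM […]) forskolin-analogue stimulation, 30 min at room temperature, with Ro20-1724 present at 0.1 mM final.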

Test [19] has the same target. In words: Dopamine D2 receptor (DRD2) small molecule antagonists, cell-based qHTS assay (AID 1963595; active = well fitted inhibition curve with a large enough effect in the signal ratio in the repeat runs, with a control signal flat; the % refers to the signal ratio). Summed up: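 Antagonism was scored as restored cAMP in HEK293-DRD2 cells. These cells were stimulated with 200 nM NKH477 and 12 nM quinpirole for 30 min at room temperature, in the presence of 0.1 mM Ro20-1724.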
For test [20], the target named is Beta-2 adrenergic receptor (Homo sapiens) (UniProt P07550). In words: Adrenergic beta2 receptor (ADRB2) small molecule agonists, cell-based qHTS assay (AID 1963593).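 Note: CHO cells stably overexpressing human ADRB2.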 Summed up:
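CHO cells stably over-expressing ADRB2 were plated overnight at 37C, then dosed with compounds plus a stimulation mix containing 100uM IBMX and 25uM Ro-20-1724 for 0.5hr at room temperature. cAMP was measured by HTRF competition, 1hr.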

Inconclusive results are not listed. Calls of active or inactive are those of the source. Unless noted, calls come from the whole dose curve.

Sequence of KiSS-1 receptor (Homo sapiens) (Q969F8 whole entry, looked up): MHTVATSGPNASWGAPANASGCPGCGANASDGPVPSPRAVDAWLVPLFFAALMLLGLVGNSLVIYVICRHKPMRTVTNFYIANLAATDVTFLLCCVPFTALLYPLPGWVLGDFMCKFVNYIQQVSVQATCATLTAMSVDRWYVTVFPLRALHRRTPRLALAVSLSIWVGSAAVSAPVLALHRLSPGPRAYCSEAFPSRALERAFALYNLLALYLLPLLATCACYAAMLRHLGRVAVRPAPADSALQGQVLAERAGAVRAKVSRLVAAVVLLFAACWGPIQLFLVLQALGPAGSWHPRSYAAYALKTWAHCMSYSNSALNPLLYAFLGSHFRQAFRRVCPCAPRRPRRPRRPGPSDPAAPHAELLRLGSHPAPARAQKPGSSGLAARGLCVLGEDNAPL
Sequence of Beta-2 adrenergic receptor (Homo sapiens) (P07550 whole entry, looked up): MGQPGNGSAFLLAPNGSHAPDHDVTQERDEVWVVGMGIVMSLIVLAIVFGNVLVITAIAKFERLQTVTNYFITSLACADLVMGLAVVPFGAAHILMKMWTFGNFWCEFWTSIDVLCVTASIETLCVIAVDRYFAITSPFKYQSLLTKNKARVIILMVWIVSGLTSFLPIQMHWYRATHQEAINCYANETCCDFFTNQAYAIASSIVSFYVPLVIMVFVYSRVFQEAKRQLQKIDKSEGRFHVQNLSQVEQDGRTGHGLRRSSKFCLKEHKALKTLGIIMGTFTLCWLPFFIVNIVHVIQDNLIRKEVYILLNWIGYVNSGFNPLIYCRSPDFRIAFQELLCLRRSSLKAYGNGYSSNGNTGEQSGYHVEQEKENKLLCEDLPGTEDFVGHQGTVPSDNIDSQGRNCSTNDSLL
Sequence of Gonadotropin-releasing hormone receptor (Homo sapiens) (P30968 whole entry, looked up): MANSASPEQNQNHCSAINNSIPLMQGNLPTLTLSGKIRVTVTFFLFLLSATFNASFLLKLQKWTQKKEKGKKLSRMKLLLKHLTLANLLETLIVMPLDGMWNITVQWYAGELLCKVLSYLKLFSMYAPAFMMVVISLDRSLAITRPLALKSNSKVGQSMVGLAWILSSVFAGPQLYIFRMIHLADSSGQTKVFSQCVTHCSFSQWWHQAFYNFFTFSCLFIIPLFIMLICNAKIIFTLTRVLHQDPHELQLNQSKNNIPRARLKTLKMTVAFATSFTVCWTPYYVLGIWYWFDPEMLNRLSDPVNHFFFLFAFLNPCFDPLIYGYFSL
Sequence of Muscarinic acetylcholine receptor M1 (Homo sapiens) (P11229 whole entry, looked up): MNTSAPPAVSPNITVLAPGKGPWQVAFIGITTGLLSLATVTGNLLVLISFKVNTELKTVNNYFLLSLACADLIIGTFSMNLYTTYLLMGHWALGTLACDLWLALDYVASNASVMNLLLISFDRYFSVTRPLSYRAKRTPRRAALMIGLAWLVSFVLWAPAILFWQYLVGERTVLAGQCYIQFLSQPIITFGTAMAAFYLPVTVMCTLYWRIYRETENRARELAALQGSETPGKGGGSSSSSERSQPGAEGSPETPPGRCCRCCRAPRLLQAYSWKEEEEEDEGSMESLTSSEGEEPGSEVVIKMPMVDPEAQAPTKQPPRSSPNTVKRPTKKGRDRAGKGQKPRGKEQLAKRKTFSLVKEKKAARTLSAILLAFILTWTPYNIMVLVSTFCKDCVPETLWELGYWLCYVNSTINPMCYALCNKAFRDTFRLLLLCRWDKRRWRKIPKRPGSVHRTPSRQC
Sequence of D(2) dopamine receptor (Homo sapiens) (P14416 whole entry, looked up): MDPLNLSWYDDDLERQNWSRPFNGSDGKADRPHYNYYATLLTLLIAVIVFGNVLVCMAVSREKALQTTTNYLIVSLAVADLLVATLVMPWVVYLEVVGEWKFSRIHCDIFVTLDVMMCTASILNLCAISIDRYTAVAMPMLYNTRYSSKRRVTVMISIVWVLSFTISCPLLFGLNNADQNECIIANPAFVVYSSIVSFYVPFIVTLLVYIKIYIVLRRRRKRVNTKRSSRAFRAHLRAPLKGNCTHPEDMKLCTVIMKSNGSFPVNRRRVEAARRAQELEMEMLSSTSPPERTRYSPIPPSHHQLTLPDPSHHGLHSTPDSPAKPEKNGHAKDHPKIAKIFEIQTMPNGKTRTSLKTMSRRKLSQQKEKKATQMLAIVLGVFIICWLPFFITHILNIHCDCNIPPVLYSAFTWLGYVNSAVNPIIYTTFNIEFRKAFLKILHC
Sequence of 5-hydroxytryptamine receptor 2A (Homo sapiens) (P28223 whole entry, looked up): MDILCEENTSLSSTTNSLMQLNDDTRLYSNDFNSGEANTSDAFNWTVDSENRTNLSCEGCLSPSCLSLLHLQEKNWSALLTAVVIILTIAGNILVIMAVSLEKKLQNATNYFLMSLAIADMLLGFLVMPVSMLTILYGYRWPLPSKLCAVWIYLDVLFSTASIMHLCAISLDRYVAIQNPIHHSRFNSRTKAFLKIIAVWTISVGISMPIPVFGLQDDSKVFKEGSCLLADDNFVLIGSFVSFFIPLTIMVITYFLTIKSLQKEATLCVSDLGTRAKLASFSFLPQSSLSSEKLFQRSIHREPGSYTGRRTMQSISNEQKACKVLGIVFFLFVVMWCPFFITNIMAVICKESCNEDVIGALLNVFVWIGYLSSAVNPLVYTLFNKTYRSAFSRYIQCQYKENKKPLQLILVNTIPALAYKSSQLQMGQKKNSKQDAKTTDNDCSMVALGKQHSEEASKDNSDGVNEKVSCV

With `CCCCCC1CCC(=O)O1` (centres undefined), the Potency entry in test [1], in test [2], in test [3], in test [4], in test [5] and in [6] was “inactive” each time. For the same compound, the Potency entry in test [7], in test [8], in [9], in [10], in test [11] and in test [12] was “inactive” throughout. Besides, the Potency result in test [13], in test [14], in test [15], in test [16], in test [17] and in test [18] was “inactive” throughout. Further, in test [19], the Potency entry is “inactive”.

For `NC(=O)c1ccccc1Cl`, the Potency entry in [1], in test [2], in test [3], in test [4], in test [5] and in test [8] was “inactive” in each case. In addition, the Potency result in test [9], in test [10], in test [11], in [12], in test [13] and in test [14] was “inactive” throughout. Besides, the Potency entry in test [15], in test [16], in test [17], in [20], in test [18] and in test [19] was “inactive” each time.

Regarding `O=C(O)c1ccc(CO)o1`, the Potency entry in test [1], in [2], in [3], in test [4], in [5] and in test [7] was “inactive” each time. The Potency entry in test [8], in test [10], in test [12], in [13], in test [14] and in test [15] was “inactive” throughout. Besides, the Potency result in test [17], in [20], in [18] and in test [19] was “inactive” each time.

As to `c1ccc2c(c1)CCc1ccccc1N2`, the Potency entry in test [1], in test [3], in test [4], in [5], in [7] and in test [8] was “inactive” each time. Moreover, the Potency entry in test [9], in test [10], in test [11], in test [12], in test [13] and in [15] was “inactive” in each case. The Potency result in test [16], in test [20], in test [18] and in [19] was “inactive” in each case. In addition, the Potency in test [2] was 61.4 µM (active).

Turning to `O=C1Nc2ccccc2C1=O`, the Potency result in test [1], in test [2], in test [3], in test [4], in test [5] and in test [6] was “inactive” each time. Also, the Potency entry in test [7], in test [8], in [9], in test [10], in test [11] and in test [12] was “inactive” in each case. The Potency result in test [13], in test [14], in test [15], in test [16], in test [17] and in test [20] was “inactive” throughout. The Potency result in [18] and in test [19] was “inactive” throughout.

Turning to `CCC(=O)OCc1ccc(OC)cc1`, the Potency entry in [1], in test [2], in test [3], in test [4], in test [5] and in [6] was “inactive” throughout. For the same compound, the Potency result in test [7], in test [8], in test [9], in test [10], in [11] and in [12] was “inactive” each time. For the same compound, the Potency result in test [13], in test [14], in [15], in test [16], in [17] and in test [20] was “inactive” in each case. The Potency entry in test [18] and in test [19] was “inactive” each time.

Take `CC(=O)Nc1ccc(C)cc1`: the Potency entry in test [1], in test [2], in test [3], in test [4], in test [5] and in [7] was “inactive” each time. The Potency entry in test [8], in [11], in [12], in test [13], in [14] and in test [15] was “inactive” each time. Moreover, the Potency entry in test [16], in test [17], in test [18] and in test [19] was “inactive” throughout.

As for `C=CC(O)CCCCC` (centres undefined), the Potency result in test [1], in test [2], in test [3], in test [4], in test [5] and in test [7] was “inactive” in each case. Moreover, the Potency entry in [8], in [9], in test [10], in test [11], in test [12] and in test [13] was “inactive” in each case. In addition, the Potency result in test [14], in [15], in test [17], in [20], in test [18] and in test [19] was “inactive” each time.

The values above are taken from PubChem BioAssay (Tox21).
